Assay results: PubChem BioAssay (Tox21)
Results filed as inconclusive are left out. The source holds several records for some structures; these can differ, active in one and inactive in another. Active and inactive are the calls of the source. Unless noted, calls follow the shape of the dose curve; as a rule, active = well fitted curve in the direction sought with a large enough effect in the repeat runs; inconclusive = weak or mixed curves; inactive = no such curve, though single readings can be large; an effect the other way counts as inactive or inconclusive.

How the values were obtained:
[1] = A CellTox Green Cytotoxicity Assay to monitor cytotoxicity in HEK293 cells - 32 hour (AID 1224881); also: nearly all actives have a fitted effect of over 40% in size
In short: (§1)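 Dead-cell fluorescence measured kinetically: asymmetric cyanine dye, HEK293, 600 cells/well, 5 h settle, 23 nL cpd/DMSO, 37 C, reads 0–40 h every 8 h.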

[2] = A CellTox Green Cytotoxicity Assay to monitor cytotoxicity in HepG2 cells - 0 hour (AID 1224882); also: nearly all actives have a fitted effect of over 35% in size
In short: (§2)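 First, HepG2 cells (600/well) mixed with reagent were plated; second, after 5 h at 37 C they received compounds via pintool; third, fluorescence was measured at 0 h through 40 h at 8 h intervals.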

[3] = A CellTox Green Cytotoxicity Assay to monitor cytotoxicity in HepG2 cells - 32 hour (AID 1224883); also: nearly all actives have a fitted effect of over 50% in size
In short: as §2

[4] = A CellTox Green Cytotoxicity Assay to monitor cytotoxicity in HEK293 cells - 8 hour (AID 1224884); also: nearly all actives have a fitted effect of over 35% in size
In short: as §1

[5] = qHTS RealTime-Glo MT Cell Viability Assay in HepG2 cells - 16 hour (AID 1224885); also: nearly all actives have a fitted effect of over 50% in size
In short: (§3)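 Cell number in HepG2 cultures estimated from NanoLuc luminescence generated by metabolic reduction of a prosubstrate by living cells. The homogeneous, nonlytic format allowed repeated reads at 0, 8, 16, 24, 32 and 40 h of compound exposure.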

[6] = qHTS RealTime-Glo MT Cell Viability Assay in HEK293 cells - 24 hour (AID 1224886); also: nearly all actives have a fitted effect of over 50% in size; also: potency is read from the fitted curve at half-maximal effect; as to activity change, negative = cytotoxicity: top concentration of the series differs between compounds
In short: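 Homogeneous bioluminescent viability format in HEK293 cells (600 cells/well). Following 5 h at 37 C/5% CO2, 23 nL compound was pintooled; the signal was measured repeatedly during 40 h incubation.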

[7] = qHTS RealTime-Glo MT Cell Viability Assay in HEK293 cells - 8 hour (AID 1224887); also: nearly all actives have a fitted effect of over 50% in size; also: potency is read from the fitted curve at half-maximal effect; as to activity change, negative = cytotoxicity: top concentration of the series differs between compounds
In short: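 600 HEK293 cells per well, dispensed already mixed with RealTime-Glo MT reagents. Compound dosing came 5 h later. The same wells were read for luminescence at 0, 8, 16, 24, 32 and 40 h of exposure at 37 C.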

[8] = A CellTox Green Cytotoxicity Assay to monitor cytotoxicity in HEK293 cells - 16 hour (AID 1224888); also: nearly all actives have a fitted effect of over 35% in size
In short: as §1

[9] = qHTS RealTime-Glo MT Cell Viability Assay in HepG2 cells - 0 hour (AID 1224889); also: nearly all actives have a fitted effect of over 50% in size; also: potency is read from the fitted curve at half-maximal effect
In short: as §3

[10] = A CellTox Green Cytotoxicity Assay to monitor cytotoxicity in HepG2 cells - 8 hour (AID 1224890); also: nearly all actives have a fitted effect of over 45% in size
In short: as §2

[11] = qHTS assay to identify small molecule antagonists of the estrogen receptor alpha (ER-alpha) signaling pathway using the BG1 cell line in the presence of 0.1 nM 17-beta-estradiol - cell viability counter screen (AID 1259241); also: nearly all actives have a fitted effect of over 40% in size
In short: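 Cytotoxicity counter-screen: live-cell protease activity measured by fluorescence (30 min reagent step) in the same wells. Cells were VM7Luc4E2 with endogenous ER-alpha and ERE-driven luciferase, treated 22 hr at 37C alongside 0.1 nM 17beta-estradiol final.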

[12] = qHTS assay to identify small molecule antagonists of the androgen receptor (AR) signaling pathway using the MDA cell line in the presence of 0.5 nM R1881 - cell viability counter screen (AID 1259242); also: nearly all actives have a fitted effect of over 45% in size
In short: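 qHTS format. MDA-kb2 (MMTV-luc, AR/GR responsive) + cpd + 0.5 nM R1881 final, 16 hr 37C/0% CO2 → CellTiter-Fluor 30 min → fluorescence intensity.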

[13] = qHTS assay to identify small molecule phospholipidosis (PLD) inducers (AID 1259344; active = well fitted curve in the direction sought with a large enough effect; an effect the other way counts as inactive or inconclusive; also: potency is read from the fitted curve at half-maximal effect)
In short: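 Accumulated phospholipid, stained red by LipidTOX during 24 h compound treatment of HepG2 cells at 37 C, is quantified from images as pit number and intensity, normalised per cell using Hoechst-stained nuclei.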

[14] = qHTS assay to identify small molecule HDAC inhibitors - cell viability counter screen (AID 1259365)
In short: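 CellTiter-Glo luminescence (30 min, room temperature) reported viability after a 2 h compound exposure at 37 C. Cells: wild-type HCT-116, 1,500 per well, seeded the night before.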

[15] = qHTS assay to identify small molecule agonists of the sonic hedgehog signaling (Shh) pathway (AID 1259368; calls by dose curve;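 also: NIH/3T3-derived 3T3Gli1-Luc cells carrying a stable Gli1-driven firefly luciferase reporter; series mostly up to about 92 µM; nearly all actives have a fitted effect of over 15% in size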)
In short: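 Quantitative high-throughput format using a Gli1-driven firefly luciferase reporter line derived from NIH/3T3 cells. After a 24 hr compound treatment at 37 C and 5% CO2, luminescence reported Gli1 response element activity.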

[16] = qHTS assay to identify small molecule HDAC inhibitors (AID 1259364); also: potency is read from the fitted curve at half-maximal effect;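 also: wild-type HCT-116 cells with endogenous class I/II HDAC activity; nearly all actives have a fitted effect of over 45% in size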; as to activity change, negative = inhibition: top concentration of the series differs between compounds
In short: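 Quantitative high-throughput format: overnight-seeded HCT-116 cells got compounds for 2 hr at 37C; HDAC-Glo I/II reagent added, 30 min RT, luminescence measured.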

[17] = qHTS assay to identify small molecule agonists of the sonic hedgehog signaling (Shh) pathway - cell viability counter screen (AID 1259366); also: nearly all actives have a fitted effect of over 50% in size; also: potency is read from the fitted curve at half-maximal effect
In short: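 Cytotoxicity counter screen: CellTiter-Fluor reagent added after 23 h compound exposure, then 1 h at 37C and fluorescence read. Cells were 3T3 Gli1-Luc, seeded 2,000 per well and dosed 4 h post-plating.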

[18] = qHTS assay to identify small molecule antagonists of the sonic hedgehog signaling (Shh) pathway - cell viability counter screen (AID 1259367); also: nearly all actives have a fitted effect of over 55% in size
In short: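 CellTiter-Fluor signal in conditioned medium-stimulated 3T3 Gli1-Luc cells, 23 hr compound exposure, 37C.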

[19] = target: Androgen receptor (Homo sapiens) (UniProt P10275); assay: qHTS assay to identify small molecule antagonists of the androgen receptor (AR) signaling pathway using the MDA cell line in the presence of 0.5 nM R1881 (AID 1259243); also: nearly all actives have a fitted effect of over 50% in size
In short: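 Antagonist mode quantitative HTS in MDA-kb2 MMTV-luciferase cells, agonist R1881 at 0.5 nM final, 16 hr exposure at 37C and 0% CO2, luminescent detection.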

[20] = target: Estrogen receptor (Homo sapiens) (UniProt P03372); assay: qHTS assay to identify small molecule antagonists of the estrogen receptor alpha (ER-alpha) signaling pathway using the BG1 cell line in the presence of 0.1 nM 17-beta-estradiol (AID 1259244); also: nearly all actives have a fitted effect of over 50% in size
In short: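 Reporter is a stably transfected luciferase under four estrogen responsive elements in VM7Luc4E2 cells expressing native full-length ER-alpha; inhibition of 0.1 nM (final) 17beta-estradiol-driven signal over 22 h is read by luminescence.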
% is scaled to controls: 0 for no effect and ±100 for the full control effect.

Androgen receptor (Homo sapiens), sequence (P10275 whole entry, looked up): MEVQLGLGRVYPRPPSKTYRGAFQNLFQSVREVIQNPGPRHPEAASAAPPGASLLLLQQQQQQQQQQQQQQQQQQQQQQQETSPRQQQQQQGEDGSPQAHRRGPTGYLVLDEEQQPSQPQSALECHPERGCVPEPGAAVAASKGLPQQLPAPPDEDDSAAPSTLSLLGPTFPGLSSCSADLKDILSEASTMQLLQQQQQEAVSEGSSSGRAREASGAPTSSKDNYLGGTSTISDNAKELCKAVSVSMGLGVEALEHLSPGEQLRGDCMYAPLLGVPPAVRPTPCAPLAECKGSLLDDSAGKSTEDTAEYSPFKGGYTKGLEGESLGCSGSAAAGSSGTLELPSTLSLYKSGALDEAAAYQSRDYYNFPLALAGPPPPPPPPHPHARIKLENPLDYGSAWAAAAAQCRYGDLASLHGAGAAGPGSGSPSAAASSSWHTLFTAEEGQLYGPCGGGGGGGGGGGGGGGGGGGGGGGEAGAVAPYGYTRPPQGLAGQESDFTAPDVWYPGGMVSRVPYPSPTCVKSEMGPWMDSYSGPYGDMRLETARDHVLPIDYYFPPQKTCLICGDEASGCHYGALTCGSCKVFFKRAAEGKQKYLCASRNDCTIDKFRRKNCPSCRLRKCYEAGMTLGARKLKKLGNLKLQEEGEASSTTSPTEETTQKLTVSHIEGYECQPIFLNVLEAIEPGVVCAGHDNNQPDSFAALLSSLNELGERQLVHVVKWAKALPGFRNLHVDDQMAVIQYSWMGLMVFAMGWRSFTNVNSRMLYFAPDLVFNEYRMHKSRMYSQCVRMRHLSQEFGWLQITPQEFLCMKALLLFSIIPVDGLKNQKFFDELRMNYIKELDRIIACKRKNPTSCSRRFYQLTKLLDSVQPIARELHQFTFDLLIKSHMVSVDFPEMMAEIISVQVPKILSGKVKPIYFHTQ
Estrogen receptor (Homo sapiens), sequence (P03372 whole entry, looked up): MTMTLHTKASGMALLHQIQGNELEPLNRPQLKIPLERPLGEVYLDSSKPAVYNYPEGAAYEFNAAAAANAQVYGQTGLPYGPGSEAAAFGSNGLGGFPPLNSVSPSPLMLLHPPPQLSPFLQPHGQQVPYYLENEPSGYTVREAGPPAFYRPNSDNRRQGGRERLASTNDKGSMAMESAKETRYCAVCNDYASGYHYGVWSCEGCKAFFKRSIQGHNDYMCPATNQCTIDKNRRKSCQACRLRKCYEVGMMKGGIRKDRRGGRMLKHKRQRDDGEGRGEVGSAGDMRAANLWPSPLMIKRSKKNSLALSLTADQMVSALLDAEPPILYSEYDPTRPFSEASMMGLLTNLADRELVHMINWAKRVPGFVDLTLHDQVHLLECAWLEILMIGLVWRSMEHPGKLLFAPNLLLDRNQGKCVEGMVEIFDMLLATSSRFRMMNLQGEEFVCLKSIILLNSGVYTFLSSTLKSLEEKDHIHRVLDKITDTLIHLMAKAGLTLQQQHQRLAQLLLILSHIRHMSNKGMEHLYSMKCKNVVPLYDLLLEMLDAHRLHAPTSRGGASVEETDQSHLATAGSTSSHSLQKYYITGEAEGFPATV

OC(C#CCN1CCCC1)(c1ccccc1)c1ccccc1
inactive: Potency [1] | Potency [2] | Potency [3] | Potency [4] | Potency [5] | Potency [6] | Potency [7] | Potency [8] | Potency [9] | Potency [10] | Potency [11] | Potency [12] | Potency [13] | Potency [14] | outcome [15]

O=C(NCCO[N+](=O)[O-])c1cccnc1
inactive: Potency [1] | Potency [2] | Potency [3] | Potency [4] | Potency [5] | Potency [6] | Potency [7] | Potency [8] | Potency [9] | Potency [10] | Potency [11] | Potency [12] | Potency [13] | Potency [16] | Potency [14] | Potency [17] | Potency [18] | outcome [15]

C[C@@H]1C[C@H]2O[C@@]3(O[C@@H]2C(C)(C)O)[C@H](O)[C@@]2(C)[C@@H]4CC[C@H]5C(C)(C)[C@@H](O[C@@H]6OC[C@@H](O)[C@H](O)[C@H]6O)CC[C@@]56C[C@@]46CC[C@]2(C)[C@@H]13
active: Potency [9] 2.16 µM
inactive: Potency [1] | Potency [2] | Potency [3] | Potency [4] | Potency [5] | Potency [6] | Potency [7] | Potency [8] | Potency [10] | Potency [11] | Potency [12] | Potency [19] | Potency [20] | Potency [16] | Potency [14] | Potency [17] | Potency [18] | outcome [15]

OCCN1CCN(CCCN2c3ccccc3C=Cc3ccccc32)CC1
active: Potency [13] 12.6 µM | Potency [17] 11.9 µM
inactive: Potency [1] | Potency [2] | Potency [3] | Potency [4] | Potency [5] | Potency [6] | Potency [7] | Potency [8] | Potency [9] | Potency [10] | Potency [11] | Potency [12] | Potency [20] | PLD induction [13] 0.496% [at 7.66 µM] | Potency [16] | Potency [14] | outcome [15]

COc1ccc(C)cc1[N+](=O)[O-]
inactive: Potency [1] | Potency [2] | Potency [3] | Potency [4] | Potency [5] | Potency [6] | Potency [7] | Potency [8] | Potency [9] | Potency [10] | Potency [11] | Potency [12] | Potency [16] | Potency [17] | Potency [18] | outcome [15]

CC1=CC=C(C(C)C)CC1
inactive: Potency [1] | Potency [2] | Potency [3] | Potency [4] | Potency [5] | Potency [6] | Potency [7] | Potency [8] | Potency [9] | Potency [10] | Potency [11] | Potency [12] | Potency [20] | Potency [16] | Potency [14] | Potency [17] | Potency [18] | outcome [15]

O=C1C(O)=C(O)C(=O)C(O)=C1O
inactive: Potency [1] | Potency [2] | Potency [3] | Potency [4] | Potency [5] | Potency [6] | Potency [7] | Potency [8] | Potency [9] | Potency [10] | Potency [11] | Potency [12] | Potency [20] | Potency [13] | Potency [16] | Potency [14] | Potency [17] | Potency [18] | outcome [15]

NCc1ccccc1Sc1ccccc1CO
inactive: Potency [1] | Potency [2] | Potency [3] | Potency [4] | Potency [5] | Potency [6] | Potency [7] | Potency [8] | Potency [9] | Potency [10] | Potency [12] | Potency [19] | Potency [20] | Potency [13] | Potency [16] | Potency [14] | Potency [17] | Potency [18] | outcome [15]

C/C(=C(\CCOP(=O)(O)O)SC(=O)c1ccccc1)N(C=O)Cc1cnc(C)nc1N
inactive: cytotoxicity increase [1] -7.02% [at 6.97 µM] | cytotoxicity [2] 4.51% [at 6.97 µM] | cytotoxicity increase [3] -0.701% [at 6.97 µM] | cytotoxicity increase [4] -3.85% [at 6.97 µM] | activity change, negative = cytotoxic [5] 1.38% [at 6.97 µM] | activity change, negative = cytotoxicity [6] 2.35% [at 6.97 µM] | activity change, negative = cytotoxicity [7] 3.68% [at 6.97 µM] | activity change [8] -2.42% [at 6.97 µM, stronger effect = higher value] | activity change, negative = cytotoxicity [9] 4.53% [at 6.97 µM] | cytotoxicity increase [10] 0.403% [at 6.97 µM] | viability change, negative = cytotoxic [12] 2.34% [at 8.39 µM] | activity, negative = inhibition [19] 2.6% [at 8.39 µM] | activity change, negative = inhibition [20] 5.19% [at 8.39 µM] | Potency [13] | activity change, negative = inhibition [16] -1.49% [at 8.39 µM] | viability change, negative = cytotoxic [17] -1.58% [at 8.39 µM] | viability change, negative = cytotoxic [18] 0.0493% [at 8.39 µM] | activity change [15] 0.138% [at 8.39 µM]

O=C(O)c1ccccc1Cl
inactive: Potency [1] | Potency [2] | Potency [3] | Potency [4] | Potency [5] | Potency [6] | Potency [7] | Potency [8] | Potency [9] | Potency [10] | Potency [11] | Potency [12] | Potency [14] | Potency [17] | Potency [18] | outcome [15]

C=C1C(=C/C=C2\CCC[C@]3(C)[C@@H]([C@H](C)/C=C/[C@@H](O)C4CC4)CC[C@@H]23)C[C@@H](O)C[C@@H]1O
active: Potency [6] 19 µM | Potency [7] 19 µM
inactive: Potency [1] | Potency [2] | Potency [3] | Potency [4] | Potency [5] | Potency [8] | Potency [9] | Potency [10] | Potency [11] | Potency [12] | Potency [14] | Potency [17] | Potency [18] | outcome [15]

CC(COCCO)OCCO (centres undefined)
inactive: Potency [1] | Potency [2] | Potency [3] | Potency [4] | Potency [5] | Potency [6] | Potency [7] | Potency [8] | Potency [9] | Potency [10] | Potency [11] | Potency [12] | Potency [19] | Potency [16] | Potency [14] | Potency [17] | Potency [18] | outcome [15]

O=P(O)(OCc1ccccc1)OCc1ccccc1
inactive: Potency [1] | Potency [2] | Potency [3] | Potency [4] | Potency [5] | Potency [6] | Potency [7] | Potency [8] | Potency [9] | Potency [10] | Potency [11] | Potency [12] | Potency [20] | Potency [16] | Potency [17] | Potency [18] | outcome [15]

O=C(OCCc1ccccc1)c1ccccc1
inactive: Potency [1] | Potency [2] | Potency [3] | Potency [4] | Potency [5] | Potency [6] | Potency [7] | Potency [8] | Potency [9] | Potency [10] | Potency [11] | Potency [12] | Potency [20] | Potency [14] | Potency [17] | Potency [18] | outcome [15]
active: Potency [16] 9.69 µM

c1cc(CCCc2ccncc2)ccn1
inactive: Potency [1] | Potency [2] | Potency [3] | Potency [4] | Potency [5] | Potency [6] | Potency [7] | Potency [8] | Potency [9] | Potency [10] | Potency [11] | Potency [12] | Potency [20] | Potency [16] | Potency [14] | Potency [17] | Potency [18] | outcome [15]
